# Columns and labels:
# Test in all cases: PBM binding z-score (relative to random genomic background probes); higher = stronger binding; sequences stand for … in GC…GCGATTGACAGCGTAGAATGAAGG
# [1] = system: FXR:RXRa (NR concentration 270 nM, RXRa partner concentration 90 nM)
# Procedure, shortened: (§1)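 Regression normalization was applied to scanned fluorescence from custom Agilent 4×180K protein-binding microarrays. Before scanning, arrays were incubated 1 h with ligand-free nuclear receptor dimers, and binding was detected with antibodies against each partner (one per run). Binding z-scores use the random background probes as reference.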
# [2] = system: LXRa:RXRa (NR concentration 270 nM, RXRa partner concentration 90 nM)
# Procedure, shortened: as §1
# [3] = system: LXRa homodimer (NR concentration 270 nM)
# Procedure, shortened: as §1
# [4] = system: LXRb:RXRa (NR concentration 270 nM, RXRa partner concentration 90 nM)
# Procedure, shortened: as §1
# [5] = system: LXRb homodimer (NR concentration 270 nM)
# Procedure, shortened: as §1
# [6] = system: PPARa:RXRa (NR concentration 270 nM, RXRa partner concentration 90 nM)
# Procedure, shortened: as §1
# [7] = system: PPARg:RXRa (NR concentration 180 nM, RXRa partner concentration 90 nM)
# Procedure, shortened: as §1
# [8] = system: PPARg:RXRa 270nM:90nM, anti-RXR (NR concentration 270 nM, RXRa partner concentration 90 nM)
# Procedure, shortened: as §1
# [9] = system: PPARg:RXRa 30nM:10nM, anti-RXR (NR concentration 30 nM, RXRa partner concentration 10 nM)
# Procedure, shortened: as §1
# [10] = system: PPARg:RXRa 90nM:30nM, anti-RXR (NR concentration 90 nM, RXRa partner concentration 30 nM)
# Procedure, shortened: as §1
# [11] = system: PPARg:RXRa DBDmut IVT, anti-RXR (DBD mutation: RXRa K156A/R161A, NR concentration 270 nM, RXRa partner concentration 90 nM)
# Procedure, shortened: as §1
# [12] = system: PPARg:RXRa IVT, anti-PPARg (NR concentration 270 nM, RXRa partner concentration 90 nM)
# Procedure, shortened: as §1
# [13] = system: PPARg DBDmut:RXRa IVT, anti-PPARg (DBD mutation: PPARg1 K132A/R137A, NR concentration 270 nM, RXRa partner concentration 90 nM)
# Procedure, shortened: as §1
# [14] = system: PPARg DBDmut IVT, anti-PPARg (DBD mutation: PPARg1 K132A/R137A, NR concentration 270 nM)
# Procedure, shortened: as §1
# [15] = system: PPARg homodimer (NR concentration 180 nM)
# Procedure, shortened: as §1
# [16] = system: PXR:RXRa (NR concentration 270 nM, RXRa partner concentration 90 nM)
# Procedure, shortened: as §1
# [17] = system: PXR homodimer (NR concentration 270 nM)
# Procedure, shortened: as §1
# [18] = system: RARa:RXR (NR concentration 270 nM, RXRa partner concentration 90 nM)
# Procedure, shortened: as §1
# [19] = system: RARa homodimer (NR concentration 270 nM)
# Procedure, shortened: as §1
# [20] = system: RARb:RXRa (NR concentration 270 nM, RXRa partner concentration 90 nM)
# Procedure, shortened: as §1
Sequence,PBM binding z-score [1],PBM binding z-score [2],PBM binding z-score [3],PBM binding z-score [4],PBM binding z-score [5],PBM binding z-score [6],PBM binding z-score [7],PBM binding z-score [8],PBM binding z-score [9],PBM binding z-score [10],PBM binding z-score [11],PBM binding z-score [12],PBM binding z-score [13],PBM binding z-score [14],PBM binding z-score [15],PBM binding z-score [16],PBM binding z-score [17],PBM binding z-score [18],PBM binding z-score [19],PBM binding z-score [20]
ATCTCTATGTAAAGTTCAGTGAAAGATCGATAGA,0.881,1.72,1.66,1.17,0.525,1.87,2.59,3.76,2.03,3.82,-0.231,0.863,0.912,1.04,1.11,1.92,2.03,1.18,1.46,2.55
TCTAGTTGGTCACGGAGGTGACACACGACGGGTA,1.04,0.805,-0.0469,0.335,0.00515,1.43,1.64,1.98,2.83,2.24,2.02,3.37,1.22,0.542,1.15,0.71,-0.119,0.781,0.338,1.82
TCATATAGGTAATACAGGTGAACGTCGGCATCTA,0.964,1.09,0.498,1.15,0.51,1.98,1.72,2.78,4.08,3.27,4.33,3.64,1.21,1.68,1.2,0.756,0.663,1.55,2.19,0.705
CCGACTGGTGCAAGGTTACCATAACGCACAGCCA,-0.035,0.459,-0.262,0.654,-1.22,0.831,0.89,0.462,-0.236,0.039,-0.528,-0.0659,-0.402,-0.928,0.54,0.357,-0.288,0.554,0.0426,0.894
ACAGACATGTGATGAAGGTAACTCAGGCTATCAT,0.000592,-0.0384,-0.258,-0.35,-0.283,-0.131,0.611,-0.0726,-0.0978,0.0328,-0.334,0.139,0.595,0.868,-0.0569,-0.448,-0.319,-0.161,-0.142,-0.338
GCAGACAGGTGAAACGCAGGTAACTCACGGTGGC,-0.0802,0.186,-0.449,-0.389,-1.17,0.612,0.796,-0.183,-0.533,-0.11,1.05,0.811,0.104,-0.094,-0.18,-0.51,-0.98,0.0228,-0.454,0.558
CAAACCAGGTCAAGGTCAAAGTCGGTTTGTGCCA,7.11,5.98,4.41,5.17,1.73,6.28,7.8,7.07,4.62,6.61,6.42,7.16,2.64,2.41,4.71,5.84,2.63,6.02,2.21,5.38
CAAACTAGGTCAAGGGTCAAAGTCGAGCCAACCA,7.52,5.72,2.34,5.71,1.02,7.64,13.1,10.9,11.4,11.8,8.5,9.08,6.09,4.1,5.23,5.66,0.825,7.15,1.84,5.38
ACAGACAGGTGTGTGAAGGTAACTCAGCTGGACG,0.0191,-0.00303,-0.46,-0.618,-0.921,-0.347,0.522,-0.0357,-0.212,-0.375,-0.215,-0.0763,-0.159,-0.168,-0.299,-0.399,-0.457,-0.395,-0.0972,-0.265
TTACCAAGGTGAGCTGCGGTCGTTGATCCAACTC,0.391,0.351,-0.281,-0.0836,-1.32,0.597,-0.444,-0.0826,-0.536,-0.439,0.329,1.64,0.125,-0.586,-0.584,1.38,-0.459,0.61,-0.775,1.07
CGTCCAAGGTCTTAGGAGGTCAGTGAAGACAGAT,1.69,3.12,0.984,2.03,-0.404,2.28,0.427,1.06,0.0477,0.43,0.587,1.31,-0.3,-0.454,1.17,3.07,0.796,2.15,-0.152,2.46
CAAACTAAGTCAAGAGGTCAAAGTCCGCTTCCCG,5.6,5.87,5.56,5.06,1.95,5.52,4.19,5.54,2.73,4.86,2.44,3.45,0.624,0.834,4.63,5.85,2.97,6.57,2,4.35
AGATCGAGGGCAATGAGTTGATAGCACGGGTGGC,0.45,0.121,-0.246,-0.143,-0.369,1.14,1.16,0.568,0.0147,0.283,2.97,2.42,0.184,-0.0429,0.453,1.53,3.29,0.437,0.369,2.12
CCTGCTAGCTCATGGTCAGCTAATCTACAGTATG,-0.461,-0.418,-0.46,-0.626,-0.239,-0.737,-0.225,-0.822,-0.885,-0.895,0.183,-0.609,-0.471,-0.109,-0.356,-0.641,-0.376,-0.681,-0.182,-0.0065

# Source: the supplement of paper PMC6555819
